Assay [1] is described as follows: ATG_PBREM_CIS: Attagene CIS-FACTORIAL HepG2 Assay for human Phenobarbital-responsive Enhancer Module (PBREM) (AID 2282955). The following applies: HepG2 PBREM cis-reporter, Attagene multiplexed transcription; actives raise or lower the signal. The procedure, abridged: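 Transfected liver-derived HepG2 cells exposed 24 h; PBREM reporter transcript quantified via RT-PCR and capillary electrophoresis, with activity in either direction referenced to DMSO.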

For assay [2], the target named is Paired box protein Pax-6 (Homo sapiens) (UniProt P26367). Nature of the assay: ATG_Pax6_CIS: Attagene CIS-FACTORIAL HepG2 Assay for human Paired Box 6 (PAX6) (AID 2282956). As to conditions: HepG2 CIS-FACTORIAL PAX6 reporter transcription, RNA readout; actives raise or lower the signal. In short, it runs like this:
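Values derive from bidirectional curve fitting of reporter mRNA signal relative to DMSO. HepG2 cells bearing transfected cis-regulated MRTUs were exposed for 24 h; transcripts were read by RT-PCR and capillary electrophoresis.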

The nature of assay [3]: ATG_PXRE_CIS: Attagene CIS-FACTORIAL HepG2 Assay for human Pregnane X Receptor Element (PXRE) (AID 2282957). The following applies: HepG2 Attagene CIS-FACTORIAL PXRE reporter, mRNA; actives raise or lower the signal. In short, it runs like this: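 Endogenous transcription factor activity in HepG2 was gauged through induction of reporter mRNA driven by a cis-regulating promoter element, sampled 24 h post-treatment. Activity was fitted in both directions against DMSO negative control.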

A short description of assay [4]: ATG_PPRE_CIS: Attagene CIS-FACTORIAL HepG2 Assay for human Peroxisome Proliferator-activated Response Element (PPRE) (AID 2282958). As to conditions: HepG2 PPRE cis-element reporter, Attagene transcription factor profiling; actives raise or lower the signal. The procedure, abridged: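 Measured endpoint: PPRE-controlled reporter mRNA, detected by RT-PCR and capillary electrophoresis fluorescence, from transiently transfected HepG2 cells 24 h after dosing. Curves fitted in both directions using DMSO baseline.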

A short description of assay [5]: ATG_RORE_CIS: Attagene CIS-FACTORIAL HepG2 Assay for human RAR-related Orphan Receptor Element (RORE) (AID 2282959). The following applies: HepG2 Attagene cis-factorial RORE reporter, mRNA; actives raise or lower the signal. In short, it runs like this:
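Transiently transfected HepG2 reporter cells were treated 24 h. Reporter transcripts were detected by RT-PCR and capillary electrophoresis, with bidirectional fitting against DMSO.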

A short description of assay [6]: ATG_Sox_CIS: Attagene CIS-FACTORIAL HepG2 Assay for human SRY-box transcription factor (SOX) (AID 2282960). The following applies: HepG2 Attagene cis-factorial SOX reporter, mRNA; actives raise or lower the signal. The procedure, abridged: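 Gain- or loss-of-signal endpoint, fitted bidirectionally with DMSO as negative control. Based on reporter mRNA from transfected HepG2 cells harvested 24 h post-treatment and quantified via RT-PCR and capillary electrophoresis.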

Assay [7] concerns the target Transcription factor Sp1 (Homo sapiens) (UniProt P08047). Nature of the assay: ATG_Sp1_CIS: Attagene CIS-FACTORIAL HepG2 Assay for human Specificity Protein 1 (Sp1) (AID 2282961). As to conditions: HepG2 Sp1 cis-reporter transcription, actives raise or lower the signal. In short, it runs like this: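 Endpoint reflects endogenous Sp1 transcriptional activity, not an exogenous fusion protein: HepG2 cells with transfected cis-regulated reporters, 24 h dosing, RT-PCR/capillary electrophoresis mRNA read-out, DMSO-normalised bidirectional fit.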

Assay [8] in a line: ATG_SREBP_CIS: Attagene CIS-FACTORIAL HepG2 Assay for human Sterol Regulatory Element Binding (SREBP) (AID 2282962). As to conditions: HepG2 Attagene cis-factorial SREBP reporter, mRNA; actives raise or lower the signal. In short, it runs like this: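 Values derive from bidirectional curve fitting with DMSO as baseline. The underlying measurement is reporter mRNA from cis-element-regulated units in transiently transfected HepG2, quantified by RT-PCR and capillary electrophoresis after 24 h exposure.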

In assay [9] the target is Signal transducer and activator of transcription 3 (Homo sapiens) (UniProt P40763). Nature of the assay: ATG_STAT3_CIS: Attagene CIS-FACTORIAL HepG2 Assay for human Signal Transducer and Activator of Transcription 3 (STAT3) (AID 2282963). As to conditions: HepG2, Attagene cis-factorial STAT3 reporter transcription; actives raise or lower the signal. The procedure, abridged: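 Cis-factorial format: endogenous transcription factors in HepG2 drive transfected reporter units. After 24 h treatment, reporter RNA was reverse-transcribed, amplified, FAM-labelled and HpaI-digested before CE analysis; activity scored in both directions against DMSO.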

A short description of assay [10]: ATG_TA_CIS: Attagene CIS-FACTORIAL HepG2 Assay for human TA Basal Promoter (AID 2282964). The following applies: HepG2 Attagene CIS-factorial TA basal promoter reporter; actives raise or lower the signal. In short, it runs like this: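 Read-out: fluorescent reporter-transcript fragments resolved by capillary electrophoresis after RT-PCR and HpaI digestion. Source: HepG2 cells carrying transiently transfected multi-reporter cis constructs, treated 24 h. Endpoint fitted bidirectionally relative to DMSO.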

Assay [11] can be described thus: ATG_TCF_b_cat_CIS: Attagene CIS-FACTORIAL HepG2 Assay for human T-Cell-Factor with beta-catenin (TCF/b-cat) (AID 2282965). As to conditions: HepG2 TCF/beta-catenin cis-reporter transcription, actives raise or lower the signal. The procedure, abridged:
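Endogenous TCF/LEF activity read as reporter transcript level via RT-PCR and capillary electrophoresis fluorescence in transfected HepG2, 24 h exposure; gain or loss of signal fitted against DMSO controls.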

Assay [12] is described as follows: ATG_TAL_CIS: Attagene CIS-FACTORIAL HepG2 Assay for human TAL Basal Promoter (AID 2282966).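 Further: background control endpoint measuring basal TAL promoter reporter mRNA not a specific factor.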 The following applies: HepG2 Attagene cis-factorial TAL promoter reporter; actives raise or lower the signal. In short, it runs like this: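 Endogenous transcription-factor activity is sensed in HepG2 cells through transfected cis-promoter reporter constructs. After 24 h dosing, reporter transcripts are quantified by RT-PCR and capillary electrophoresis. Gain or loss of signal is fitted relative to DMSO.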

Assay [13] in a line: ATG_TGFb_CIS: Attagene CIS-FACTORIAL HepG2 Assay for human Transforming Growth Factor (TGF) (AID 2282967). As to conditions: HepG2 Attagene CIS TGFb reporter, mRNA transcription; actives raise or lower the signal. The procedure, abridged: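 Transient MRTU transfection of HepG2 (FuGene 6). Dose 24 h. TriZol RNA, oligo(dT) RT, PCR, 6-FAM primer extension, HpaI cut, CE. Bidirectional fit, DMSO = baseline.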

Assay [14] is described as follows: ATG_VDRE_CIS: Attagene CIS-FACTORIAL HepG2 Assay for human Vitamin D Receptor Element (VDRE) (AID 2282968). As to conditions: HepG2 VDRE cis-reporter transcription, actives raise or lower the signal. The procedure, abridged:
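Measures endogenous factor activity through cis-element-driven reporter transcripts in transiently transfected HepG2. Cells are treated 24 h; reporter mRNA is quantified by RT-PCR and capillary electrophoresis; fitting is bidirectional.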

For assay [15], the target named is Nuclear receptor subfamily 1 group I member 3 (Homo sapiens) (UniProt Q14994). Nature of the assay: ATG_CAR_TRANS: Attagene TRANS-FACTORIAL HepG2 Assay for human Constitutive Androstane Receptor (CAR) (AID 2282969; active means hit-call score of the fitted dose curve at least 0.9, where 1 is the maximum;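 further: activators raise reporter mRNA above DMSO so AC50 marks induction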). The following applies: HepG2 Attagene TRANS-FACTORIAL CAR reporter. The procedure, abridged: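 Signal is reporter mRNA induction relative to DMSO, measured 24 h after dosing by RT-PCR with fluorescent primer extension and capillary electrophoresis. Human HepG2 liver cells carried transiently transfected chimeric NR-Gal4/GAL4-UAS reporter constructs.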

Assay [16] concerns the target X-box-binding protein 1 (Homo sapiens) (UniProt P17861). Nature of the assay: ATG_Xbp1_CIS: Attagene CIS-FACTORIAL HepG2 Assay for human X-box Binding Protein 1 (XBP1) (AID 2282972). The following applies: HepG2 XBP1 cis-element reporter, Attagene multiplex; actives raise or lower the signal. The procedure, abridged:
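Human hepatoma HepG2, cis-element reporter system, 24 h treatment; mRNA quantified by RT-PCR/CE fluorescence; fit relative to DMSO.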

Assay [17] has as its target Steroid hormone receptor ERR1 (Homo sapiens) (UniProt P11474). Nature of the assay: ATG_ERRa_TRANS: Attagene TRANS-FACTORIAL HepG2 Assay for human Estrogen-Related Receptor alpha (ERRa) (AID 2282971; active means hit-call score of the fitted dose curve at least 0.9, where 1 is the maximum). As to conditions: HepG2 Attagene TRANS reporter, ERRa transactivation. The procedure, abridged: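 HepG2 cells were transiently transfected with multiple GAL4-UAS reporter units, then dosed with compound for 24 h. Total RNA was reverse-transcribed, reporter cDNA PCR-amplified and fluorescently labelled, and fragments resolved by capillary electrophoresis; induction was compared with DMSO.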

The target of assay [18] is Estrogen receptor (Homo sapiens) (UniProt P03372). Nature of the assay: ATG_ERa_TRANS: Attagene TRANS-FACTORIAL HepG2 Assay for human Estrogen Receptor alpha (ERa) (AID 2282970; active means hit-call score of the fitted dose curve at least 0.9, where 1 is the maximum). The following applies: HepG2 Attagene TRANS ERa GAL4 reporter, mRNA. In short, it runs like this: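 Transfected HepG2 cells carrying GAL4-UAS-driven reporter units were dosed for 24 hours. Total RNA was reverse-transcribed, reporter sequences PCR-amplified, FAM-labelled, HpaI-digested and resolved by capillary electrophoresis. Increases over DMSO control defined activity.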

Assay [19] is described as follows: ATG_M_19_TRANS: Attagene TRANS-FACTORIAL HepG2 Assay for M19 Transcription Factor (Internal Marker) (AID 2282974; active means hit-call score of the fitted dose curve at least 0.9, where 1 is the maximum). The following applies: HepG2 Attagene TRANS-FACTORIAL M19 internal marker reporter. In short, it runs like this: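 Using RT-PCR and capillary electrophoresis, reporter mRNA from transiently transfected human HepG2 cells was quantified following 24 h exposure; activity was fitted in the positive direction against DMSO.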

Assay [20] can be described thus: ATG_GAL4_TRANS: Attagene TRANS-FACTORIAL HepG2 Assay for GAL4 (Internal Marker) (AID 2282976; active means hit-call score of the fitted dose curve at least 0.9, where 1 is the maximum). The following applies: HepG2 Attagene TRANS GAL4 internal marker reporter. The procedure, abridged: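 Fluorescence from capillary electrophoresis of labelled RT-PCR products quantifies reporter mRNA induction after 24 h dosing of HepG2 cells carrying transfected GAL4-UAS reporter transcription units. Vehicle DMSO serves as baseline.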

Records with an inconclusive call do not appear. Calls of active or inactive are those of the source. How the source made its calls, unless noted: active means hit-call score of the fitted dose curve at least 0.9, where 1 is the maximum; inactive means score below 0.9.

Sequence of Signal transducer and activator of transcription 3 (Homo sapiens) (P40763 whole entry, looked up): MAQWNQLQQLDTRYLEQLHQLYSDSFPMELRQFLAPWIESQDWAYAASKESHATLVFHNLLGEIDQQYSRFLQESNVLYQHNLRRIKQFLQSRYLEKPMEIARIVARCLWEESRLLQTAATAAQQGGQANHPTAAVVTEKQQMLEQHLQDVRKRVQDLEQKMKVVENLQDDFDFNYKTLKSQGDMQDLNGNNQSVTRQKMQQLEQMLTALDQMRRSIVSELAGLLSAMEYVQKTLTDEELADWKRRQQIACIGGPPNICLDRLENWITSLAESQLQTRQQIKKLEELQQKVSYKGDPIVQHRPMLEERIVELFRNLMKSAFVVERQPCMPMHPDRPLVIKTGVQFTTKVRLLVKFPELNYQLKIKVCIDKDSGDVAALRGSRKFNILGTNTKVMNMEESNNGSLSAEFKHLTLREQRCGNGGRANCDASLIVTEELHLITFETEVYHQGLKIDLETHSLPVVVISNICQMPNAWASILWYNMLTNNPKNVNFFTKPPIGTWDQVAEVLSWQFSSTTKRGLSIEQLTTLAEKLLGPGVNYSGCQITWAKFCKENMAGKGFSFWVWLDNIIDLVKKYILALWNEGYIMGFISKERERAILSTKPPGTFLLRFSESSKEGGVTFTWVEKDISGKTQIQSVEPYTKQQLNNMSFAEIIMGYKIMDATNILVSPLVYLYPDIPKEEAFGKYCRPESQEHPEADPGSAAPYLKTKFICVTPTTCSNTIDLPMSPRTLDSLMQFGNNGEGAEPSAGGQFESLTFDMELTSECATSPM
Sequence of X-box-binding protein 1 (Homo sapiens) (P17861 whole entry, looked up): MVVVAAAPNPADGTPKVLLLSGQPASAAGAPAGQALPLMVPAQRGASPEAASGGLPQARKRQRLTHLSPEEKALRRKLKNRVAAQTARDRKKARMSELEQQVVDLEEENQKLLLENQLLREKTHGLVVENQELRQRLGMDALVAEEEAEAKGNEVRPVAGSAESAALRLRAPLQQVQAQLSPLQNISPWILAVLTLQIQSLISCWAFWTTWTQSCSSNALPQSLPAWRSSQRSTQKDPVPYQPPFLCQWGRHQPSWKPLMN
Sequence of Transcription factor Sp1 (Homo sapiens) (P08047 whole entry, looked up, the tested form may be a part): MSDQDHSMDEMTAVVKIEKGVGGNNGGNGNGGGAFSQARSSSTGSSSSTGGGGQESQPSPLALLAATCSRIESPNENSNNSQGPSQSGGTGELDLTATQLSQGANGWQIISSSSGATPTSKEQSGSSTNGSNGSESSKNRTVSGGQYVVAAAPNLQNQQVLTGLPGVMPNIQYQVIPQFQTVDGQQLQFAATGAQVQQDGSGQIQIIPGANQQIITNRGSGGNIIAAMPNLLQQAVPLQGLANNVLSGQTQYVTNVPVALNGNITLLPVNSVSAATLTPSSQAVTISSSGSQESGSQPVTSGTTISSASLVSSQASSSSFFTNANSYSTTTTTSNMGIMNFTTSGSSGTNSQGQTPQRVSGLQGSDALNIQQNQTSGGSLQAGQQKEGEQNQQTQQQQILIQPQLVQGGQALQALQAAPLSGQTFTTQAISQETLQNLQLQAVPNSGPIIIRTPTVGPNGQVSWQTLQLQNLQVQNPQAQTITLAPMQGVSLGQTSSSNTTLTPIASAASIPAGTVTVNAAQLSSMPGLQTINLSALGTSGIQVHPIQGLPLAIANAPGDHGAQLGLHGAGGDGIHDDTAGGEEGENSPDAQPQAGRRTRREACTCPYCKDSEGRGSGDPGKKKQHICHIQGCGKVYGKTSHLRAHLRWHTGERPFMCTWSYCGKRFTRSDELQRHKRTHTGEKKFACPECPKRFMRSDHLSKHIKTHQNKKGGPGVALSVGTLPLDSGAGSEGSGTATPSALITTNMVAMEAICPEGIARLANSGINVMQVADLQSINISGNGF
Sequence of Paired box protein Pax-6 (Homo sapiens) (P26367 whole entry, looked up): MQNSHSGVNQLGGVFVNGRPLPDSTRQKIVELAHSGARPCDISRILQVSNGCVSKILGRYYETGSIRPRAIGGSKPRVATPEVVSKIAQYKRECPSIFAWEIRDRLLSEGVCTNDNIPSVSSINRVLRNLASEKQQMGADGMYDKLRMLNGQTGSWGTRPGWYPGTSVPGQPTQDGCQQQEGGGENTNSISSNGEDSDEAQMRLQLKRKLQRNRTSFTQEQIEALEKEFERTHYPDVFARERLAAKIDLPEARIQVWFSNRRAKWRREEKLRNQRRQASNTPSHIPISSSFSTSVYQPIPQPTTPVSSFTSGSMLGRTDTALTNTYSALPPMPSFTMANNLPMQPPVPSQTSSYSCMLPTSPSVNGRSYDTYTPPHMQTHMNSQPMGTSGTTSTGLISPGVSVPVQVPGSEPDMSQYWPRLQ
Sequence of Nuclear receptor subfamily 1 group I member 3 (Homo sapiens) (Q14994 whole entry, looked up, the tested form may be a part): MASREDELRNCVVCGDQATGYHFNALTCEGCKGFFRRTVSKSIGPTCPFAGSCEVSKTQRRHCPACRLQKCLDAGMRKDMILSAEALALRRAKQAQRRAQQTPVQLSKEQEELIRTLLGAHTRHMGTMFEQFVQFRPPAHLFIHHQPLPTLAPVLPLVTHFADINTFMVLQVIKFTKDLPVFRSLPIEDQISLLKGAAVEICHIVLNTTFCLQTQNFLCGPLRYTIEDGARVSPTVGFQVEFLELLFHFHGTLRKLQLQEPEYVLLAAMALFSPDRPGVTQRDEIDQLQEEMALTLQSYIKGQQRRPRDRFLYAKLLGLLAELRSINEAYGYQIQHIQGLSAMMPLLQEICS
Sequence of Estrogen receptor (Homo sapiens) (P03372 whole entry, looked up, the tested form may be a part): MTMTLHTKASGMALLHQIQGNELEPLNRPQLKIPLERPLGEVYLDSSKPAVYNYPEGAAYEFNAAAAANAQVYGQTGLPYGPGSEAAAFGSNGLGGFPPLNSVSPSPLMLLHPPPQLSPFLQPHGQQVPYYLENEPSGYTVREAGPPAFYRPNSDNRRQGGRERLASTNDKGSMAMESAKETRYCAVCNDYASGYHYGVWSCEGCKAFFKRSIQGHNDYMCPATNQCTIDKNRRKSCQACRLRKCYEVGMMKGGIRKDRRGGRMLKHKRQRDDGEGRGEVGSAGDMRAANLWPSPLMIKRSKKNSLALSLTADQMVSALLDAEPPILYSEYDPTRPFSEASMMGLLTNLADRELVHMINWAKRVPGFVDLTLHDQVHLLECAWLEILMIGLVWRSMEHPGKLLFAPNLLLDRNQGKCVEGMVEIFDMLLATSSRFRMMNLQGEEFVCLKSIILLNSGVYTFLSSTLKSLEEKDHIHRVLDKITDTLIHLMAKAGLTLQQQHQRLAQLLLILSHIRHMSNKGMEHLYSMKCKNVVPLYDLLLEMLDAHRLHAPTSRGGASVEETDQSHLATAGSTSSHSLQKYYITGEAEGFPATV
Sequence of Steroid hormone receptor ERR1 (Homo sapiens) (P11474 whole entry, looked up, the tested form may be a part): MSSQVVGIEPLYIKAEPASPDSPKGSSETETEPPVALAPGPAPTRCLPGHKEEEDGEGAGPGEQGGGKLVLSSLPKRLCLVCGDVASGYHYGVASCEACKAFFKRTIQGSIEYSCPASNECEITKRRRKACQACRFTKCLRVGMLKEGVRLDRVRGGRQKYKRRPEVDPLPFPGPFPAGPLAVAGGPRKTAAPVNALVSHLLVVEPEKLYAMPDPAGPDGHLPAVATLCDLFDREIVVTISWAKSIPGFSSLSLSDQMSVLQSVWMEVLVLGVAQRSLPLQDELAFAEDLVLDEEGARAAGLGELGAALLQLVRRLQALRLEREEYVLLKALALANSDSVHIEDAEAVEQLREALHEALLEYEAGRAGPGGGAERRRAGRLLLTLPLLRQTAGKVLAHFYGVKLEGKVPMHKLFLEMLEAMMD

Usually AC50 stands for the midpoint of the concentration-response curve, whichever way the signal moves. Take `CN1CN(C)CN(C)C1`: the outcome in [1], in [2], in assay [4], in assay [5], in [6] and in assay [7] was inactive. Also, the call in assay [8], in [9], in assay [10], in [11], in assay [12] and in [13] was inactive. Besides, the compound was classed as inactive in assay [14] and in [15]. In addition, the figures for the AC50 in assay [3] and in assay [16] were 49.5 µM (active) and 169 µM (active), respectively.
Consider `Cc1ccc([N+](=O)[O-])c(C)c1`, for which the outcome in assay [1], in [2], in assay [3], in [4], in assay [5] and in assay [6] was inactive. The call in [7], in assay [8], in assay [9], in assay [10], in assay [11] and in assay [12] was inactive. Moreover, the compound was called inactive in assay [13], in assay [14], in assay [15], in [17] and in assay [16].
Regarding `CCCCCCCCCCCC(=O)Cl`, the outcome in assay [1], in assay [2], in assay [3], in assay [5], in [6] and in [7] was inactive. The compound was classed as inactive in assay [9], in assay [10], in assay [12], in [13], in assay [14] and in assay [18]. Moreover, the compound was called inactive in assay [16]. In addition, the AC50 in [4] is 49.9 µM (active); in assay [8], 41.2 µM (active); in [11] it was 161 µM (active).
On to `CCCCC(CC)COC(=O)c1ccc(N(C)C)cc1` (stereo not given), for which the outcome in assay [1], in [2], in [5], in [6], in [7] and in [8] was inactive. Besides, the compound was classed as inactive in assay [9], in assay [10], in assay [11], in assay [12], in assay [13] and in assay [14]. Further, the result in [15] and in [16] was inactive. Also, the values for the AC50 in [3], in assay [4] and in assay [18] were 8.25 µM (active), 32.6 µM (active) and 5.75 µM (active), respectively.
Take `O=C(O)CCC(F)(F)C(F)(F)C(F)(F)C(F)(F)C(F)(F)C(F)(F)C(F)(F)F`: the outcome in assay [1], in assay [2], in assay [3], in assay [5], in assay [6] and in [7] was inactive. Moreover, the compound was called inactive in assay [8], in assay [9], in assay [10], in [12], in assay [13] and in assay [18]. Further, the call in [16] and in assay [19] was inactive. Moreover, the values for the AC50 in assay [4] and in assay [11] were 64.4 µM (active) and 150 µM (active), respectively.
With `O=C=NCc1cccc(CN=C=O)c1`, the result in [1], in assay [2], in assay [3], in [4], in [5] and in assay [6] was inactive. Moreover, the result in assay [7], in [8], in assay [9], in assay [10], in assay [11] and in [12] was inactive. The call in assay [13], in [15], in [16] and in assay [20] was inactive.
`OCC(F)(F)C(F)(F)C(F)(F)CO`: the outcome in assay [1], in assay [2], in [3], in assay [4], in assay [5] and in assay [6] was inactive. The result in assay [7], in assay [8], in assay [9], in [10], in assay [11] and in [12] was inactive. For the same compound, the call in assay [13], in assay [18], in assay [17], in assay [16] and in assay [20] was inactive.

The values are drawn from PubChem BioAssay (EPA / NIEHS).
